The values that follow come from PubChem BioAssay (NCATS).

The target in experiment [1] is Glutaminase kidney isoform, mitochondrial (Homo sapiens) (UniProt O94925). The experiment is described as follows: qHTS for Inhibitors of Glutaminase (GLS): LOPAC Validation (AID 624146). Also: nearly all actives have a fitted effect of over 60% in size. Also: potency is read from the fitted curve at half-maximal effect. In short, it runs like this:
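Enzyme dispensed in phosphate buffer (45 mM, pH 8.2, 0.02% Tween-20), compounds pinned in, then 1 mM L-glutamine solution and the glutamate oxidase–HRP–Amplex Red mix added; fluorescence read immediately and again after 30 min at room temperature.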
Background: In qHTS, concentration-response curves come from the screen itself.

Experiment [2] in a line: qHTS of Trypanosoma Brucei Inhibitors: LOPAC Validation (AID 624147). Also: 0% is about no effect. In short, it runs like this: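 Luminescence from Kinase-Glo Plus, added after a 45-minute room-temperature reaction, served as the end-point read-out. The enzyme and substrate were preincubated with compound before ADP (130 uM final) initiated turnover. Concentration-effect curves came from normalized qHTS data.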

The target in experiment [3] is Glucagon-like peptide 1 receptor (Homo sapiens) (UniProt P43220). Nature of the experiment: qHTS of GLP-1 Receptor Agonists: LOPAC Validation (AID 624148).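 Also: luminescence from a luciferase reporter switched on by cAMP; 0% is about no effect; higher luminescence signal means agonism.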 In short, it runs like this:
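Agonism scored as increased luciferase luminescence driven by cAMP in HEK293 clones carrying GLP-1R. Cells settled 12 hours, received compound for 4-6 hr at 37 deg C, 5% CO2, and were read after 12 min detection reagent at RT.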

Experiment [4] can be described thus: qHTS of Nrf2 Activators: LOPAC Validation (AID 624149). Also: 0% is about no effect. The gist of the method: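 AREc32_Fluc cells, 1000/well, OPTI-MEM + 5% FBS, o/n 37 deg C 5% CO2; compound pin-transfer, 24 hr 37 deg C; Steady-Glo 30 min RT, luminescence read.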
Experiment [5] can be described thus: S16 Schwann cell PMP22 intronic element beta-lactamase assay (AID 624044; calls by dose curve; also: nearly all actives have a fitted effect of over 15% in size; also: potency is read from the fitted curve at half-maximal effect). The gist of the method: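 Beta-lactamase reporter under a PMP22 intronic regulatory element in stable S16 rat Schwann cells; 24 h compound exposure. 460 nm blue signal normalized between DMSO (0%) and potassium clavulanate, with 535 nm FRET tracking viability; curves classed by r2 and response.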

Experiment [6] can be described thus: HTS Assay for Allosteric Antagonists of the Human D2 Dopamine Receptor: Hit Validation in HTRF (AID 624455). Also: % is scaled to controls: 0 for no effect and ±100 for the full control effect. In short, it runs like this: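 HTRF read-out; cells stably expressing D1 receptor; hits scored for inhibition of D1-mediated response. Primary screen: calcium flux, force-coupled inducible Hek293 Trex D2 line, antagonism vs EC80 dopamine.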
On the technique in general: Time-resolved FRET reads energy transfer from a long-lived donor to a nearby acceptor.

Experiment [7] in a line: qHTS assay for small molecule agonists of the antioxidant response element (ARE) signaling pathway (AID 651741; active = well fitted activation curve with a large enough effect in the signal ratio; the % refers to the signal ratio; also: potency is read from the fitted curve at half-maximal effect). In short, it runs like this:
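Agonist activity is measured as ARE-driven beta-lactamase expression in a stable HepG2 reporter line, using 16 h compound treatment at 37 C and a FRET substrate fluorescence readout after 2 h.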

Experiment [8] can be described thus: qHTS assay for small molecule disruptors of the mitochondrial membrane potential - 1 hr assay (AID 651754; calls by dose curve; also: potency is read from the fitted curve at half-maximal effect; nearly all actives have a fitted effect of over 35% in size). In short, it runs like this:
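Read-out: dye fluorescence at 490 nm ex/535 nm em (monomers) and 540 nm ex/590 nm em (aggregates) in HepG2 cells. Compound exposure 1 hr at 37C, followed by 30 min dye loading.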

Experiment [9] can be described thus: qHTS assay for small molecule disruptors of the mitochondrial membrane potential - 5 hr assay (AID 651755; calls by dose curve; also: nearly all actives have a fitted effect of over 40% in size; also: potency is read from the fitted curve at half-maximal effect). In short, it runs like this: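 Membrane-potential dye readout: red aggregate (540 ex/590 em) versus green monomer (490 ex/535 em) fluorescence after 30 min dye loading, following 5 hr compound exposure at 37C of overnight-plated HepG2 cells.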
Experiment [10] can be described thus: qHTS assay for environmental chemicals that activate the Aryl hydrocarbon Receptor (AhR) signaling pathway (AID 651777). Also: % of control where 0% means no effect; nearly all actives have a fitted effect of over 15% in size. Particulars: 1A2-DRE human hepatoma cells, luciferase, 24 h; activation: hits give high values. In short, it runs like this:
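Luminescence read-out: One-Glo added for 30 min at RT after 24 hr compound treatment (37 C, 5% CO2) of human hepatoma cells expressing a DRE/CYP1A2 promoter–luciferase reporter; increased signal indicates AhR activation.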

Experiment [11] concerns the target Tumor necrosis factor (Homo sapiens) (UniProt P01375). Nature of the experiment: qHTS assay to identify small molecules that stimulate Tumor Necrosis Factor-alpha (TNF-alpha) secretion (AID 651757; active = well fitted curve in the direction sought with a large enough effect in the signal ratio; the % refers to the signal ratio; also: 0% is about no effect). The gist of the method:
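THP-1 cells, 3000/well; compound 17 hrs, 37 C; add cryptate/XL665 anti-TNF-alpha antibody pair; 3 hr RT; TR-FRET (HTRF) read of secreted TNF-alpha. Quantitative HTS format.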

Several values for one entry are separate records, joined by “and”; a condition that tells them apart may be missing. Equal values may be shown once. Unmarked numbers belong to inactive results. Results filed as inconclusive are left out. Activity calls are given as the source filed them. Unless noted, calls follow the shape of the dose curve; as a rule, active = well fitted curve in the direction sought with a large enough effect; inconclusive = small, poorly fitted or top-dose-only effect, or another doubt; inactive = no such curve, though single readings can be large; an effect the other way counts as inactive or inconclusive.

Sequence of Glucagon-like peptide 1 receptor (Homo sapiens) (P43220 whole entry, looked up): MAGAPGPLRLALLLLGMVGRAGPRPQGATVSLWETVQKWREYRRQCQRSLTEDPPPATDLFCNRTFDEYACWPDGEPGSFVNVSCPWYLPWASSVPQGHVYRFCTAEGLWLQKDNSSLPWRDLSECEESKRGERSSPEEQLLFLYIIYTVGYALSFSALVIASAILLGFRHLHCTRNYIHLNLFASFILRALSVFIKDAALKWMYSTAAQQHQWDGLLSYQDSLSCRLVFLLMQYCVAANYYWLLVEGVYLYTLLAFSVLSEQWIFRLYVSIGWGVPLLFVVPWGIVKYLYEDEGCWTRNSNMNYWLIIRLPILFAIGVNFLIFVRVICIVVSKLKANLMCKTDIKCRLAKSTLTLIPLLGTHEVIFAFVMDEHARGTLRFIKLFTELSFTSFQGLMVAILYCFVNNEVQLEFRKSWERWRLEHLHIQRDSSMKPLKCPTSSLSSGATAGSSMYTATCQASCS
Sequence of Glutaminase kidney isoform, mitochondrial (Homo sapiens) (O94925 whole entry, looked up, canonical isoform): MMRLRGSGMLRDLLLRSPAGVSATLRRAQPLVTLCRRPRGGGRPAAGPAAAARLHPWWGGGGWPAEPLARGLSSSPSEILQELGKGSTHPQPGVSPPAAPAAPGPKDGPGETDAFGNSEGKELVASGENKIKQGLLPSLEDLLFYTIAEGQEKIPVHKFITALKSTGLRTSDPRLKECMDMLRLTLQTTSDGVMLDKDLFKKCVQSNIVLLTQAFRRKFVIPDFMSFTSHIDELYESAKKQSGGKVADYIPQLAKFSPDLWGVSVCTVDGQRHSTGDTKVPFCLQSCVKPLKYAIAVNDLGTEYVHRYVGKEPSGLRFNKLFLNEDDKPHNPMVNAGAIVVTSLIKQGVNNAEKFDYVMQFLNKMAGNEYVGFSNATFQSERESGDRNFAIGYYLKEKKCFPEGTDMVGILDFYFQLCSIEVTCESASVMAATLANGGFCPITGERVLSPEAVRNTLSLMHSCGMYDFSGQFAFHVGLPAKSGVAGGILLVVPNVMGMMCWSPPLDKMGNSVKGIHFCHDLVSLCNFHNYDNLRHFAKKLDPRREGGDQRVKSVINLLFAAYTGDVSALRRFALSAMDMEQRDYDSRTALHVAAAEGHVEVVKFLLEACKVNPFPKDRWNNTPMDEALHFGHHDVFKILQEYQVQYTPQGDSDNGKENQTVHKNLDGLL
Sequence of Tumor necrosis factor (Homo sapiens) (P01375 whole entry, looked up): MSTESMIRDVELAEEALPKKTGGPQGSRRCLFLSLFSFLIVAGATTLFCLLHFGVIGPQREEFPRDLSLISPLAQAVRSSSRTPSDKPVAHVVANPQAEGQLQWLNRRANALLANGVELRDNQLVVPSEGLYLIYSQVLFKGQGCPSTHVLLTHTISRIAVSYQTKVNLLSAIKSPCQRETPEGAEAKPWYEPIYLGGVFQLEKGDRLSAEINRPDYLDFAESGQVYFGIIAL

In the case of `CCCN(CCC)[C@@H]1CCc2ccc(O)cc2C1`, the Potency result in experiment [1] was “inactive”. Besides, the compound was called inactive in experiment [2], in experiment [3] and in experiment [4].

With `NC1=NC(=O)N2CC12` (stereo not given), the Potency result in experiment [5] is “inactive”.

Take `C#CC1(O)CCC2C3CCC4=CC(=O)CCC4(C)C3CCC21C` (stereo not given): in [5], the Potency result was “inactive”.

Take `CCCN(CCC)C1CCc2ccc(O)cc2C1` (stereo not given): the Potency entry in experiment [1] was “inactive”. In addition, the compound was called inactive in [2], in experiment [3] and in experiment [4].

For `CC(C)NC(C)Cc1ccc(I)cc1` (stereo not given), the Potency entry in experiment [5], in experiment [1] and in experiment [6] was “inactive” in each case. The result in experiment [2], in experiment [3] and in [4] was inactive.

In the case of `c1ccc(CCCN2CCN(CCOC(c3ccccc3)c3ccccc3)CC2)cc1`, the Potency entry in [1] and in experiment [6] was “inactive” throughout. Besides, the result in experiment [2], in experiment [3] and in experiment [4] was inactive.

As for `CCCN1CCO[C@@H]2c3cc(O)ccc3OC[C@H]21`, the Potency in experiment [1] was 4.47 µM (active) and 1.41 µM (active). The result in [2], in [3] and in experiment [4] was inactive. Besides, the Potency entry in experiment [6] is “inactive”.

On to `C[C@]12CCC(=O)C(O)=C1CC[C@@H]1[C@H]3CCC(=O)[C@@]3(C)CC[C@@H]12`, for which, in experiment [5], the Potency result was “inactive”.

Turning to `C[C@@H](N)Cc1cnc[nH]1`, the Potency result in experiment [1] and in experiment [6] was “inactive” in each case. The outcome in [2], in experiment [3] and in experiment [4] was inactive.

For `CC[N+]1(CCOC(=O)C(O)(c2ccccc2)c2ccccc2)CCCCC1`, the Potency entry in experiment [5] was “inactive”.

For the compound `COC(=O)c1cncn1C(C)c1ccccc1` (stereo not given), the Potency result in experiment [5] is “inactive”.

Turning to `C[C@]12CCC3C(CC[C@H]4C[C@H](O)CC[C@]34C)C1CC[C@@H]2C(=O)CO` (stereo not given in full), the Potency entry in experiment [1] and in [6] was “inactive” each time. Besides, the compound was called inactive in [2], in [3] and in experiment [4].

Turning to `COc1cc(C(O)CN)ccc1O` (stereo not given), the Potency in experiment [1] was 2.24 µM (active). The call in [2], in [3] and in experiment [4] was inactive. In addition, in experiment [6], the Potency result is “inactive”.

Regarding `O=C(O)Cc1cnc[nH]1`, the Potency result in experiment [1] and in experiment [6] was “inactive” in each case. The compound was classed as inactive in [2], in experiment [3] and in experiment [4].

Regarding `COC(=O)[C@@H](N)CCCN=C(N)N[N+](=O)[O-]`, the Potency result in [5], in experiment [1] and in [6] was “inactive” in each case. Also, the result in experiment [2], in experiment [3] and in [4] was inactive.

On to `CC(=O)[O][Hg][c]1ccccc1`, for which the Potency in experiment [5] is 14.1 µM (active); in experiment [7], 47.3 µM (active); in [8], 16.8 µM (active); in [9], 13.3 µM (active). Further, in [10], the activation was -9.33% and -11.2%.

Regarding `CN(C)[C@@H]1C(=O)C(C(N)=O)=C(O)[C@@]2(O)C(=O)C3=C(O)c4c(O)cccc4[C@@](C)(O)[C@H]3[C@H](O)[C@@H]12`, the Potency entry in [5] and in experiment [9] was “inactive” each time. For the same compound, the outcome in experiment [11] was inactive. Moreover, in [10], the activation is 0.477% and 1.23% and -3.54%.

With `Cc1nccc2c1[nH]c1ccccc12`, the Potency entry in [1] and in experiment [6] was “inactive” in each case. In addition, the outcome in experiment [2], in experiment [3] and in experiment [4] was inactive.

`CC(=O)OCC1=C(C(=O)O)N2C(=O)[C@@H](N)[C@@H]2SC1`: the Potency result in experiment [5] is “inactive”.
